# Where “and” joins values, the source holds several entries; their conditions need not be identical. Identical values can stand only once. Records with an inconclusive call do not appear. A call without a number means that no potency is given here. A number with no mark means an inactive call. Calls of active or inactive are those of the source. Calls come from the whole dose curve; as a rule, active = well fitted curve in the direction sought with a large enough effect; inconclusive = small, poorly fitted or top-dose-only effect, or another doubt; inactive = no such curve, though single readings can be large; an effect the other way counts as inactive or inconclusive.
# How the values were obtained:
# [1] = system: TAB109; assay: qHTS profiling for inhibitors of Plasmodium falciparum proliferation (AID 504749); note: nearly all actives have a fitted effect of over 60% in size; conditions: P. falciparum in erythrocytes, SYBR Green DNA, 72 h; series mostly up to 28.7 µM
# Method in brief: (§1)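 Quantitative HTS: compounds pinned into medium, infected erythrocytes added (0.3% parasitemia, 2.5% hematocrit), 72 h culture at 37 C under 5% CO2. Saponin/Triton lysis with SYBR Green I, overnight RT, then fluorescence read.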
# [2] = system: TAB113; assay: as above; conditions: P. falciparum in erythrocytes, SYBR Green DNA, 72 h; series mostly up to 28.7 µM
# Method in brief: as §1
# [3] = system: TAB165; assay: as above; conditions: P. falciparum in erythrocytes, SYBR Green DNA, 72 h; series mostly up to 28.7 µM
# Method in brief: as §1
# [4] = system: W2; assay: as above; conditions: P. falciparum in erythrocytes, SYBR Green DNA, 72 h; series mostly up to 28.7 µM
# Method in brief: as §1
# [5] = system: CRL-7250; assay: Cytotoxic Profiling of Annotated Libraries Using Quantitative High-Throughput Screening (AID 1296008); conditions: Five cell lines viability, CellTiter-Glo ATP luminescence, 48-72 h; max response: stronger effect = lower value; note: nearly all actives have a fitted effect of over 60% in size; note: potency is the fitted concentration of half-maximal effect
# Method in brief: (§2)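 Compounds were pin-transferred onto cells and incubated 48 or 72 hr at 37 degree Celsius, 95% humidity. CellTiter-Glo was added, plates sat 10 min at room temperature, then ATP-coupled luminescence was imaged as the viability read-out.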
# [6] = system: HEK293; assay: as above; conditions: Five cell lines viability, CellTiter-Glo ATP luminescence, 48-72 h; max response: stronger effect = lower value
# Method in brief: as §2
# [7] = system: HaCat; assay: as above; conditions: Five cell lines viability, CellTiter-Glo ATP luminescence, 48-72 h; max response: stronger effect = lower value
# Method in brief: as §2
# [8] = system: KB-3-1; assay: as above; conditions: Five cell lines viability, CellTiter-Glo ATP luminescence, 48-72 h; max response: stronger effect = lower value
# Method in brief: as §2
# [9] = system: NIH3T3; assay: as above; conditions: Five cell lines viability, CellTiter-Glo ATP luminescence, 48-72 h; max response: stronger effect = lower value
# Method in brief: as §2
# [10] = system: HEK293T; assay: qHTS assay to identify novel small-molecules to repurpose for Merkel cell carcinoma treatment (AID 1296009); conditions: MCC and control cell lines, CellTiter-Glo viability, 72 h; at 44.8 µM (top of the series); note: nearly all actives have a fitted effect of over 60% in size; note: potency is the fitted concentration of half-maximal effect
# Method in brief: (§3)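 Viability readout: ATP luminescence (CellTiter-Glo) after 72 hr drug exposure at 37 degree celsius. Dose-response format was 8 points for NPC and 11 points for MIPE; data normalized to in-plate controls.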
# [11] = system: MCC-13; assay: as above; conditions: MCC and control cell lines, CellTiter-Glo viability, 72 h; series mostly up to 46 µM
# Method in brief: as §3
# [12] = system: MCC-26; assay: as above; conditions: MCC and control cell lines, CellTiter-Glo viability, 72 h; series mostly up to 46 µM
# Method in brief: as §3
# [13] = system: MKL-1; assay: as above; conditions: MCC and control cell lines, CellTiter-Glo viability, 72 h; series mostly up to 46 µM
# Method in brief: as §3
# [14] = system: MKL-2; assay: as above; conditions: MCC and control cell lines, CellTiter-Glo viability, 72 h; series mostly up to 46 µM
# Method in brief: as §3
# [15] = system: NIH3T3; assay: as above; conditions: MCC and control cell lines, CellTiter-Glo viability, 72 h; at 44.8 µM (top of the series) unless noted
# Method in brief: as §3
# [16] = system: UISO; assay: as above; conditions: MCC and control cell lines, CellTiter-Glo viability, 72 h; series mostly up to 46 µM
# Method in brief: as §3
# [17] = system: WaGa; assay: as above; conditions: MCC and control cell lines, CellTiter-Glo viability, 72 h; series mostly up to 46 µM
# Method in brief: as §3
# [18] = system: C33A; assay: Primary qHTS to identify gynecologic anti-cancer compounds using libraries of approved drugs and bioactive compounds (AID 1345084); conditions: Gynecologic cancer cell panel viability, ATPlite luminescence, 48 h; series mostly up to 57.5 µM; note: nearly all actives have a fitted effect of over 55% in size; note: potency is the fitted concentration of half-maximal effect
# Method in brief: (§4)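 Measured: luminescence after ATPlite addition (15 min, RT). Exposure: 48 h, 37 C, 5% CO2.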
# [19] = system: CAOV3; assay: as above; conditions: Gynecologic cancer cell panel viability, ATPlite luminescence, 48 h; series mostly up to 57.5 µM
# Method in brief: as §4
# [20] = system: HACAT; assay: qHTS assay to identify novel small-molecules to repurpose for Merkel cell carcinoma treatment (AID 1296009); conditions: MCC and control cell lines, CellTiter-Glo viability, 72 h; at 44.8 µM (top of the series) unless noted; note: nearly all actives have a fitted effect of over 60% in size; note: potency is the fitted concentration of half-maximal effect
# Method in brief: as §3
compound,measurement,setting,value
C[N+](C)(C)CCCCCC[N+](C)(C)C,outcome,[1],inactive
same,Potency,[2],inactive
same,Potency,[3],inactive
same,Potency,[4],inactive
same,max response,[5],-5.15%
same,outcome,[6],inactive
same,max response,[7],2.98%
same,max response,[8],21.4%
same,outcome,[9],inactive
same,outcome,[10],inactive
same,Potency,[11],inactive
same,Potency,[12],inactive
same,Potency,[13],inactive
same,Potency,[14],inactive
same,outcome,[15],inactive
same,Potency,[16],inactive
same,Potency,[17],inactive
same,Potency,[18],inactive
same,Potency,[19],inactive
Cc1c[nH]c(C=C2C(=O)Nc3ccccc32)c1CCC(=O)O,Potency,[5],6.62 µM (active)
same,Potency,[6],3.32 µM (active)
same,outcome,[7],inactive
same,max response,[8],-13.5%
same,max response,[9],-18.5%
same,outcome,[20],inactive
same,Potency,[11],inactive
same,Potency,[13],inactive
same,Potency,[14],inactive
same,Potency,[17],inactive
C[C@]12CCC3c4ccc(O)cc4CCC3C1CCC2=O (some centres not stated),max response,[5],-16.8%
same,max response,[6],-11.3%
same,max response,[7],-11.3%
same,max response,[8],7.4%
same,max response,[9],-7.72%
same,Potency,[11],inactive
same,Potency,[12],inactive
same,Potency,[13],inactive
same,Potency,[14],inactive
same,Potency,[17],inactive
CC1(C)CCC(CN2CCN(c3ccc(C(=O)NS(=O)(=O)c4ccc(NCC5CCOCC5)c([N+](=O)[O-])c4)c(Oc4cnc5[nH]ccc5c4)c3)CC2)=C(c2ccc(Cl)cc2)C1,max response,[5],-2.21% and -9.69%
same,max response,[6],-5.37% and -6.15%
same,max response,[7],-24.1% and -27.2%
same,max response,[8],0.966%
same,max response,[9],-21% and 4.74%
same,Potency,[11],inactive
same,Potency,[12],inactive
same,Potency,[13],inactive
same,Potency,[16],inactive
same,Potency,[17],inactive
same,Potency,[18],inactive
same,Potency,[19],inactive
O=c1cc(N2CCOCC2)oc2c(-c3cccc4c3sc3ccccc34)cccc12,max response,[5],-14.3%
same,Potency,[6],2.96 µM (active)
same,max response,[7],-6.51%
same,outcome,[8],inactive
same,Potency,[9],16.6 µM (active)
same,Potency,[11],inactive
same,Potency,[12],inactive
same,Potency,[13],inactive
same,Potency,[14],inactive
same,Potency,[16],inactive
same,Potency,[17],inactive
Nc1ncnc2ccccc12,outcome,[5],inactive
same,outcome,[6],inactive
same,max response,[7],-14.1%
same,outcome,[8],inactive
same,max response,[9],-0.365%
same,outcome,[10],inactive
same,Potency,[11],inactive
same,Potency,[13],inactive
same,Potency,[14],inactive
same,Potency,[16],inactive
same,Potency,[17],inactive
O=C1C[C@@H](c2ccc(O)cc2)Oc2cc(O)cc(O)c21,max response,[5],-1.31%
same,max response,[6],-0.968%
same,max response,[7],2.46%
same,max response,[8],7.82%
same,max response,[9],1.63%
same,Potency,[11],inactive
same,Potency,[12],inactive
same,Potency,[13],inactive
same,Potency,[14],inactive
same,Potency,[16],inactive
same,Potency,[17],inactive
O=C(CCCCCCC(=O)Nc1ccccc1)NO,Potency,[5],8.41 µM (active) and 10.3 µM (active) and 11.8 µM (active)
same,Potency,[6],5.96 µM (active) and 8.33 µM (active)
same,Potency,[7],7.5 µM (active) and 9.2 µM (active)
same,Potency,[8],7.31 µM (active) and 5.8 µM (active) and 9.35 µM (active)
same,Potency,[9],10.6 µM (active) and 18.7 µM (active)
same,Potency,[11],6.68 µM (active)
same,Potency,[12],20.9 µM (active)
same,Potency,[13],2.99 µM (active) and 5.9 µM (active)
same,Potency,[14],1.88 µM (active) and 3.32 µM (active)
same,Potency,[16],14.8 µM (active)
same,Potency,[18],6.31 µM (active) and 14.1 µM (active)
CC(C)(C)c1ccc(C(O)CCCN2CCC(C(O)(c3ccccc3)c3ccccc3)CC2)cc1 (configuration not stated),outcome,[5],inactive
same,max response,[6],-7.01%
same,max response,[7],1.94%
same,max response,[8],-14.6% and -4.64%
same,max response,[9],-3.57%
same,Potency,[11],inactive
same,Potency,[12],inactive
same,Potency,[13],inactive
same,Potency,[14],inactive
same,Potency,[16],inactive
same,Potency,[17],inactive
same,Potency,[18],inactive
same,Potency,[19],inactive
O=C(NCCN1CCOCC1)c1ccc(Cl)cc1,outcome,[1],inactive
same,Potency,[2],inactive
same,Potency,[3],inactive
same,Potency,[4],inactive
same,max response,[5],0.679%
same,max response,[6],-0.241%
same,max response,[7],-12.4%
same,max response,[8],3.6% and -22.2%
same,max response,[9],4.53%
same,Potency,[11],inactive
same,Potency,[12],inactive
same,Potency,[13],inactive
same,Potency,[14],inactive
same,Potency,[16],inactive
same,Potency,[17],inactive
same,Potency,[18],inactive
same,Potency,[19],inactive
O=c1c(O)c(-c2ccc(O)cc2)oc2cc(O)cc(O)c12,outcome,[5],inactive
same,outcome,[6],inactive
same,max response,[7],-4.55%
same,outcome,[8],inactive
same,max response,[9],-2.9%
same,outcome,[10],inactive
same,Potency,[11],inactive
same,Potency,[12],inactive
same,Potency,[17],3.72 µM (active)
CC(C)(C)OC(=O)N[C@H]1CCCCCC=C[C@@H]2C[C@@]2(C(=O)NS(=O)(=O)C2CC2)NC(=O)[C@@H]2C[C@@H](OC(=O)N3Cc4cccc(F)c4C3)CN2C1=O,max response,[5],-21.2%
same,max response,[6],3.03%
same,max response,[7],-10.7%
same,max response,[8],5.38%
same,max response,[9],-0.939%
same,Potency,[11],inactive
same,Potency,[12],inactive
same,Potency,[13],inactive
same,Potency,[14],inactive
same,Potency,[16],inactive
same,Potency,[17],inactive
same,Potency,[18],inactive
same,Potency,[19],inactive

# From PubChem BioAssay (NCATS)
